These sequences were tested on VDR:RXRa (NR concentration 270 nM, RXRa partner concentration 90 nM) (assay: PBM binding z-score (relative to random genomic background probes); higher = stronger binding; sequences stand for … in GC…GCGATTGACAGCGTAGAATGAAGG).
Procedure: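 Protein-binding microarray (Agilent 4x180K custom design, double-stranded 60-nt probes: 5' GC cap, 34-nt variable region, 24-nt constant primer region; full probe sequence given). Purified or IVT nuclear receptor:RXRα heterodimers (3:1 NR:RXRα, mostly 270:90 nM) or homodimers were incubated for 1 h in PBS with 2% milk and no ligand, then detected with Alexa488 antibodies. Fluorescence from o1-orientation probes (~5 replicates averaged) was converted to z-scores against 500 random hg19 background probes. Variable regions are seed direct-repeat (DR0–DR5) sites, all their single-nucleotide variants and half-site ablations.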

Row | Sequence | PBM binding z-score
1 | GCGACTGGGGCAAAGCAGGGTACCATAAGGTTGG | -0.276
2 | ATCTCTAGGTAACCAAGTTCAGTGATTGCCGAAC | 4.17
3 | ATCTCTAGGTAAGCAAGTTCAGTGAATGCCGAAC | 3.03
4 | CGTCCAAGGTCAATGCTAGGTCAGTGATAGCATT | 4.92
5 | CTACCAAGGTGAGCAAGGTCGTTGATTACTATTC | 5.03
6 | TCTTGTAGATCAACAGGAGGTTAAGAATGATCGA | 0.56
7 | TGGAGTAGGTTAGTCGGGGCATTCAGCCAACATA | 2.43
8 | CAAACTAGGTCAAGGTCAAAGCCGGTTTGTGCCA | 4.95
9 | CGTCCCAGGTCAGCAGGTCAGTGAAAGCGACGTG | 2.54
10 | GCGTCTGGGGCATCAGCAGGTTACCATAACTTAA | -0.165
11 | GGAACGAGGGCAAAGTTAATAGCATCTGTCGACG | 1.17
12 | TAGCCTAGGTCAGATCGGGCCAGTATACGCTATA | 0.518
13 | CGTCAAAGTTCAAGGAAACGTAACAGAAAGCAGC | 3.29
14 | AGAATGAGGTTACCAAAGATCAGGCAAACGCTTG | 1.36
15 | TCTAGTTGGTGAAAGGTCACACACTCGAAATGCG | 4.89
16 | ATACCAAGGTGATCGTGAGGGCGTTGATACTAAC | 1.42
17 | ACAGACAGGTGATGAAGATAACTCAGGCTATCAT | -0.422
18 | CAAACTAGGTGAAGGTCAAAGTCGGTTTGTGCCA | 3.79
19 | GCAGACAGGTGATACGCAGGTAACTCAGGGTGGC | -0.655
20 | AGTCAAAGTTCAGGACGAGGAAACGTAAAGCACG | 2.2

Row | Sequence | PBM binding z-score
21 | TCTATTAGTTGATTAGGGTAACCGAAACAGCGGA | 0.996
22 | AGTCAAAGTTCAGGACGAGGGAACGTAAAGCACG | 2.05
23 | TCTTGTAGATCCACAGGAGGTTAAGAAAGATCGA | 0.74
24 | GCTCGGAGGACAAGATCAGAGCTTTGTCCGTAGA | -0.806
25 | ATATGTAGGTTACATCCGGGTCATTCAAGCTATG | 4.17
26 | ATCTCTAGGAAAAAGTTCAGTGAATCCCGAGGAT | 0.44
27 | CTCGAAAGGTCGGTTGAGGTGGGTATACGGATAA | 1.63
28 | CCTAGTTGGTCAGGAGGTCACACACCGGATATGA | 4.06
29 | CGAACTAGGTCAATGACAGGACAGTGAATAGTAA | 1.38
30 | TCTTGTAGATCAAGAGGAGGTTAAGAAAGATCGA | 0.632
31 | TCATATAGGTAAAGGTGCAAGTCGAACGATATGA | 0.567
32 | ATCGAAAGGTCGAGAGGTGAGTATACAGAAAGGC | 2.73
33 | GTTCCAAGGTGAATAGGTCGTTGATGAGTAGGCG | 1.08
34 | TTACCAAGGCGAAGGTCGTTGATCCCTCTGTAGA | 0.836
35 | GCGACTGGGGCATCAGCAGCTTACCATAACTTAA | -0.708
36 | CCTACTGGGCCTTCAGGTCATTGATATCAACGTT | 1.45
37 | ACAGACAGGTGATGAATGTAACTCAGGCTATCAT | -0.0862
38 | ATCGAACGGTCGTGAGGTGAGTATACAGAAAGGC | -0.0539
39 | GCTATTAGTTGAAAGGGCACCCGAATGATTCTCG | 0.313
40 | TCTGCTAGGTCAGTTGGTCAGATAACGAGCTGCC | 0.238
